Assay [1] is described as follows: TOX21_PR_LUC_Followup_Antagonist_viability: Viability Assessment in the Tox21 HEK293 Progesterone Receptor (PR) Antagonism Luciferase Follow-Up Assay (AID 2283940). The method, boiled down: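 HEK293-PR-A-luc cells kept in charcoal-stripped FBS medium were plated 5 h before compound addition, then exposed 16 h at 37C; viability read as cellular ATP by luciferase luminescence, loss of signal indicating cytotoxicity.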

Assay [2] can be described thus: TOX21_PR_LUC_Followup_Agonist_viability: Viability Assessment in the Tox21 HEK293 Progesterone Receptor (PR) Agonism Luciferase Follow-Up Assay (AID 2283941).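 Also: loss of signal means cytotoxicity so actives lower viability.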 The method, boiled down:
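HEK293-PR-A-luc cells, kept in 10% charcoal-stripped FBS medium, were treated with compounds for 16 h at 37C. Viability read as cellular ATP by luciferase-coupled luminescence; loss of signal indicates cytotoxicity.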

Assay [3] addresses Nucleoli Translocation, AR (gene 367) (UniProt P10275). In words: UPITT_HCI_U2OS_AR_TIF2_Nucleoli_Antagonist: University of Pittsburgh U2OS Androgen Receptor-Transcriptional Intermediary Factor 2 (AR-TIF2) Antagonism High Content Imaging Assay for Nucleoli Translocation (AID 2283997). Put shortly: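 Measured quantity was AR-RFP fluorescence localized to nucleoli in engineered U2OS cells also bearing TIF2-GFP, acquired on automated high-content imagers. Primary testing used 20 uM compound; actives were confirmed in triplicate wells.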

The target is the same in assay [4]. In words: UPITT_HCI_U2OS_AR_TIF2_Nucleoli_Agonist: University of Pittsburgh U2OS Androgen Receptor-Transcriptional Intermediary Factor 2 (AR-TIF2) Agonism High Content Imaging Assay for Nucleoli Translocation (AID 2283998). Put shortly:
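Cells express human AR fused to red fluorescent protein and TIF2 fused to GFP. Red fluorescence in the nucleolar region was quantified by high-content imaging and fitted as gain-of-signal against a DMSO baseline. Compounds were tested at 0.195 to 50 uM final (0.5% DMSO).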

Assay [5] addresses Ratio of Nucleoli Translocation and Cytoplasm, AR (gene 367) (UniProt P10275). The assay is described as follows: UPITT_HCI_U2OS_AR_TIF2_Nucleoli_Cytoplasm_Ratio_Antagonist: University of Pittsburgh U2OS Androgen Receptor-Transcriptional Intermediary Factor 2 (AR-TIF2) Antagonism High Content Imaging Assay for Ratio of Nucleoli Translocation and Cytoplasm (AID 2283999).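 Also: antagonists lower the DHT-driven ratio of nucleolar to cytoplasmic red signal.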 The method, boiled down: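 U2OS cells co-expressing RFP-tagged human AR and GFP-tagged TIF2, antagonist mode with DHT as baseline. Nucleolar-to-cytoplasmic red fluorescence ratio imaged by high-content microscopy; final compound 20 uM (0.2% DMSO) primary, 0.195–50 uM (0.5% DMSO) concentration-response.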

Assay [6] has the same target. In words: UPITT_HCI_U2OS_AR_TIF2_Nucleoli_Cytoplasm_Ratio_Agonist: University of Pittsburgh U2OS Androgen Receptor-Transcriptional Intermediary Factor 2 (AR-TIF2) Agonism High Content Imaging Assay for Ratio of Nucleoli Translocation and Cytoplasm (AID 2284000).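 Also: hits raise the red nucleolar to cytoplasm ratio above vehicle.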 Put shortly:
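Read-out first: nucleolar-to-cytoplasm ratio of red (AR-RFP) signal, quantified by high-content imaging in U2OS cells co-expressing TIF2-GFP. Activity is scored as signal increase over DMSO. Single-point screening used 20 uM final (0.2% DMSO).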

In the next assay the test system is DIO1 (gene 1733). In words: CCTE_GLTED_hDIO1: CCTE's human Deiodinase 1 (DIO1) Inhibition Assay, Great Lakes Toxicology and Ecology Division (GLTED) Lab (AID 2283987).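 Also: isolated human DIO1 enzyme in a cell-free setup rather than cells; enzyme activity read as free iodide liberated from substrate via Sandell-Kolthoff colorimetry.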 The method, boiled down:
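Cell-free human DIO1 enzyme was incubated with test chemical for 3 h, and iodide released from substrate was measured by Sandell-Kolthoff absorbance. Loss of signal versus DMSO baseline indicated inhibition; plates were run in triplicate.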

For assay [7], the target named is Thyroid hormone receptor alpha (Rattus norvegicus) + Thyroid hormone receptor beta (Rattus norvegicus) (UniProt P18113+P63059). The assay is described as follows: TOX21_TR_LUC_GH3_Antagonist_Followup: Tox21 GH3 Thyroid Hormone Receptor Antagonism Luciferase Follow-Up Assay (AID 2283942). Put shortly: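 Confirmatory qHTS, antagonist mode: T3 (1.0 nM final) + test cpd, 15 conc, 92 uM–5nM final, GH3 rat pituitary line, 24 h, 37C. Luc reporter, RLU vs DMSO.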

The target in the next assay is THRA (gene 7067) (UniProt P10827). The assay is described as follows: TOX21_TRA_COA_Antagonist_Followup_ratio: Tox21 Thyroid Hormone Receptor alpha Antagonism through Coactivator Recruitment Follow-Up Assay, Ratio (AID 2283953). The method, boiled down: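 520:495 nm emission ratio (excitation 340 nm) reports fluorescein-SRC-2 peptide recruitment to GST-TRα LBD by TR-FRET with Tb anti-GST antibody. Values were normalized to DMSO (0%) and T3 control wells (100%); loss of signal indicated antagonism.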
Chain of THRA (gene 7067) (P10827 whole entry, looked up, the tested form may be a part): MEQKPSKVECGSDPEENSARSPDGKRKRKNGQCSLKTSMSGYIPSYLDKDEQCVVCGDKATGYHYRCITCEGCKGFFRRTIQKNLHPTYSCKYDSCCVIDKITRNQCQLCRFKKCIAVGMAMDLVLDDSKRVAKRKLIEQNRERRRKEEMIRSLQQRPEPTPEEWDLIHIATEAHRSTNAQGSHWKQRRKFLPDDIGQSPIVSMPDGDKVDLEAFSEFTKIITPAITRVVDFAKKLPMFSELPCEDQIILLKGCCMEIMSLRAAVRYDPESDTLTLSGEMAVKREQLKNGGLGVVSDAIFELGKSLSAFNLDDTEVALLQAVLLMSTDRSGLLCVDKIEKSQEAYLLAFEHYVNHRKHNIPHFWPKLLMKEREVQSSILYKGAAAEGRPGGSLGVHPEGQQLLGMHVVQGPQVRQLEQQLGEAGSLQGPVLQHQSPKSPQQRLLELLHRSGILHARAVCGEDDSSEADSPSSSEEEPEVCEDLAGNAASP

Assay [8] has as its target THRB (gene 7068) (UniProt P10828). In words: TOX21_TRB_BLA_Antagonist_Followup_ratio: Tox21 Thyroid Hormone Receptor beta Antagonism Beta-lactamase (BLA) Follow-Up Assay, Ratio (AID 2283958). Put shortly:
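HEK293T cells with a GAL4-TRb LBD fusion and UAS-bla reporter, 3,000 cells/well in phenol red-free DMEM with 2% charcoal-stripped FBS. Exposed 18 h at 37C to 11 concentrations in triplicate; CCF4 460:530 nm ratio after 2 h, DMSO-referenced.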

Assay [9] is described as follows: TOX21_TRB_BLA_Antagonist_Followup_viability: Viability Assessment in the Tox21 Thyroid Hormone Receptor beta Antagonism Beta-lactamase (BLA) Follow-Up Assay (AID 2283961). The method, boiled down:
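HEK293T cells stably expressing GAL4-DBD/human TRβ-LBD with UAS-bla reporter, 3,000 cells/well in phenol red-free DMEM, 2% charcoal-stripped FBS. Compounds at 11 concentrations in triplicate, 18 h at 37C/5% CO2; viability by CellTiter-Glo luminescence after 30 min at room temperature.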

For assay [10], the target named is THRB (gene 7068) (UniProt P10828). In words: TOX21_TRB_COA_Antagonist_Followup_ratio: Tox21 Thyroid Hormone Receptor beta Antagonism through Coactivator Recruitment Follow-Up Assay, Ratio (AID 2283967). The method, boiled down:
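Test compound was incubated with 5.0 nM GST-TRβ LBD in 0.10% BSA. Then 200 nM fluorescein-SRC-2 peptide and 2 nM terbium anti-GST antibody were added. TR-FRET (520:495 nm) was measured and normalized to DMSO and T3 controls.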

Assay [11] can be described thus: TOX21_TR_RXR_BLA_Antagonist_Followup_viability: Viability Assessment in the Tox21 Thyroid Hormone Receptor beta Retinoid X Receptor alpha (RXRa) Antagonism Beta-lactamase (BLA) Follow-Up Assay (AID 2283979). Put shortly: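 Follow-up compounds (11 concentrations, triplicate) were incubated 16 h at 37C/5% CO2 with HEK293T RXRa-bla cells seeded at 2,500/well in charcoal-stripped-serum medium. ATP content by CellTiter-Glo luminescence gave viability; curves fitted in both directions against DMSO.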

Assay [12] deals with Retinoic acid receptor RXR-alpha (Homo sapiens) (UniProt P19793). The assay is described as follows: TOX21_TR_RXR_BLA_Antagonist_Followup_ratio: Tox21 Thyroid Hormone Receptor beta Retinoid X Receptor alpha (RXRa) Antagonism Beta-lactamase (BLA) Follow-Up Assay, Ratio (AID 2283972). The method, boiled down:
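RXRa-UAS-bla HEK293T cells in phenol red-free DMEM with 2% charcoal-stripped FBS; compounds at 11 concentrations in triplicate, 16 h at 37C. LiveBLAzer FRET-B/CCF4-AM substrate 2 h at room temperature; read as 460:530 nm ratio versus DMSO.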

Molecules are shown by their SMILES. Records with an inconclusive call do not appear. Calls of active or inactive are those of the source. The calls were made as follows: active = hit-call score of the fitted dose curve at least 0.9, where 1 is the maximum; inconclusive = response in the unintended direction; inactive = score below 0.9.

Chain of Ratio of Nucleoli Translocation and Cytoplasm, AR (gene 367) (P10275 whole entry, looked up): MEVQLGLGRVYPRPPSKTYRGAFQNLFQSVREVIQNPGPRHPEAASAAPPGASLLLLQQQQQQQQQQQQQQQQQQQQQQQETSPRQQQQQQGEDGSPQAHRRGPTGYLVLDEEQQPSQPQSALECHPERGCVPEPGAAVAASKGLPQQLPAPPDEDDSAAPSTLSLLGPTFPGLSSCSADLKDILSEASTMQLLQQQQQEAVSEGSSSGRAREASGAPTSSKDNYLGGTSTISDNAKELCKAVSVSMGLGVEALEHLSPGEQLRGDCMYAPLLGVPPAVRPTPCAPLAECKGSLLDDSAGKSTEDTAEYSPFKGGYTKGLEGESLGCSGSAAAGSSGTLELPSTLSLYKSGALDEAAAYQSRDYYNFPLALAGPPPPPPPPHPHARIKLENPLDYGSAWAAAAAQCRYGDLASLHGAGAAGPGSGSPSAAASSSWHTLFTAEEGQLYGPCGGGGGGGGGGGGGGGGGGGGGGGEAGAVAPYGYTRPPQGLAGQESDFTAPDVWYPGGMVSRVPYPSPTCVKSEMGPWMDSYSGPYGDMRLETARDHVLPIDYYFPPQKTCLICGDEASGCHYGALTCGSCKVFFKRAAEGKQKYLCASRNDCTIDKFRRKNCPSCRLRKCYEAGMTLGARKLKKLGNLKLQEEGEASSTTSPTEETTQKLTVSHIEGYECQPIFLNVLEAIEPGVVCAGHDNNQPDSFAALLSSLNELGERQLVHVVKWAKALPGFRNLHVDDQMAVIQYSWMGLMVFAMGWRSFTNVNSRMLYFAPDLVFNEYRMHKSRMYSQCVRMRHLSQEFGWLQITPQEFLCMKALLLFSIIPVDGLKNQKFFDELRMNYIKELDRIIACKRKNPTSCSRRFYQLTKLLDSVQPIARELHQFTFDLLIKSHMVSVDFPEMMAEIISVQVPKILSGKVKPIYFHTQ
Chain of Nucleoli Translocation, AR (gene 367) (P10275 whole entry, looked up): as above
Chain of THRB (gene 7068) (P10828 whole entry, looked up, the tested form may be a part): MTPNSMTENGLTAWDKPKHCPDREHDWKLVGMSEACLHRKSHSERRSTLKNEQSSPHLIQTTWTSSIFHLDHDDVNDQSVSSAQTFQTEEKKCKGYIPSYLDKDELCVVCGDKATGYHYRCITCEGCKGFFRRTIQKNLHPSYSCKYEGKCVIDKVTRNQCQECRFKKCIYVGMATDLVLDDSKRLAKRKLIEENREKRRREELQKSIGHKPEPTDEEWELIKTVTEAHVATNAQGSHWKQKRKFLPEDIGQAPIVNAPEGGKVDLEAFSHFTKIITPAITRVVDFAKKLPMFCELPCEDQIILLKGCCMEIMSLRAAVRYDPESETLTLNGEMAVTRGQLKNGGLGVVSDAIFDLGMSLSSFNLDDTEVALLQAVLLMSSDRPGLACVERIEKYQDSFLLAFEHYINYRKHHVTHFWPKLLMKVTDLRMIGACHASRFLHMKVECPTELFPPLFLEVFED
Chain of Retinoic acid receptor RXR-alpha (Homo sapiens) (P19793 whole entry, looked up): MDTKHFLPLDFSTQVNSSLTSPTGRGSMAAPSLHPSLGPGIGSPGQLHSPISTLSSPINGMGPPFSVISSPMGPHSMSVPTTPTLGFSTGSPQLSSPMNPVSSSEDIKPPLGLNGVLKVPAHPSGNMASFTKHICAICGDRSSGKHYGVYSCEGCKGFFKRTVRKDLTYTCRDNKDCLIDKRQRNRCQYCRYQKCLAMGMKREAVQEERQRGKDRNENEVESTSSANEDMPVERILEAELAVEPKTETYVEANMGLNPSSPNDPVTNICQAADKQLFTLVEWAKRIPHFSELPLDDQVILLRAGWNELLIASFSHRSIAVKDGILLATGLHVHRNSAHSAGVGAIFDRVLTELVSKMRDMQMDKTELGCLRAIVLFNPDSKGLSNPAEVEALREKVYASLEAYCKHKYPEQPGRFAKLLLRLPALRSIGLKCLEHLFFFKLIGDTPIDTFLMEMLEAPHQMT

On to `CC(C)(c1cc(Br)c(OCCO)c(Br)c1)c1cc(Br)c(OCCO)c(Br)c1`, for which the result in assay [1] and in assay [2] was inactive.

With `CC(CC=O)CCCC(C)(C)O` (stereo unspecified), the call in assay [3], in assay [4], in assay [5] and in [6] was inactive.

As to `CC(=O)[C@H]1[C@H](C#N)C[C@H]2[C@@H]3CC=C4C[C@@H](O)CC[C@]4(C)[C@H]3CC[C@@]21C`, the compound was called inactive in assay [2].

For the compound `CCOC(=O)c1ccccc1C(=C1C=C(Br)C(=O)C(Br)=C1)c1cc(Br)c(O)c(Br)c1`, the compound was classed as inactive in assay [1] and in assay [2].

For `C#CC1(O)CC[C@H]2[C@@H]3CCC4=CCCC[C@@H]4[C@H]3CC[C@@]21C` (stereo partly specified), the compound was classed as inactive in assay [1]. Moreover, the AC50 in assay [2] is 72.7 µM (active).

Take `C[C@]12C=CC(=O)C=C1CC[C@@H]1[C@@H]2[C@@H](O)C[C@@]2(C)[C@H]1CC[C@]2(O)C(=O)CO`: the outcome in assay [1] and in assay [2] was inactive.

For the compound `Cc1ccc(N/N=c2\c(=O)cc/c(=N/Nc3ccc(S(=O)(=O)O)cc3)c2=O)c(C)c1`, the AC50 in the assay with DIO1 (gene 1733) was 46.6 µM (active).

Turning to `CCCCCCCC[N+](C)(CCCCCCCC)CCCCCCCC`, the half-maximal activity concentration (AC50) in the assay with DIO1 (gene 1733) is 70.8 µM (active).

As for `O=c1cc(-c2ccccc2)oc2ccccc12`, the AC50 in assay [3] was 21.9 µM (active); in assay [5], 10.5 µM (active). The outcome in assay [4] was inactive.

With `CCCCC/C=C\CCC=O`, the compound was called inactive in [3], in [4] and in assay [6].

Take `CCCc1ccc(OC)cc1`: the result in assay [3] and in assay [5] was inactive.

Regarding `c1cc(N(CC2CO2)CC2CO2)ccc1OCC1CO1` (stereo unspecified), the AC50 in assay [7] was 60.9 µM (active). In addition, the result (in the assay with THRA (gene 7067); in the assay with THRB (gene 7068) [8]; in [9]; in the assay with THRB (gene 7068) [10]; in assay [11]) was inactive.

Regarding `CCCCCCCCCCCCCOP(=O)(O)O`, in the assay with DIO1 (gene 1733), the AC50 is 91 µM (active).

For the compound `CC(C)c1ccc2cc(C(C)C)ccc2c1`, the call in assay [3], in assay [5] and in assay [6] was inactive.

In the case of `CC(C)c1ccc2c(C(C)C)cc(C(C)C)c(S(=O)(=O)O)c2c1`, the compound was called inactive in assay [3] and in assay [6].

On to `Cc1oncc1C(=O)Nc1ccc(C(F)(F)F)cc1`, for which the outcome (in the assay with THRA (gene 7067); with THRB (gene 7068) [8]; in assay [9]; in the assay with THRB (gene 7068) [10]; in assay [12]; in assay [11]) was inactive.

Regarding `CCCCCCCC/C=C\CCCCCCCC(=O)O`, the AC50 in the assay with DIO1 (gene 1733) is 74 µM (active).

`CCCCC/C=C\C/C=C\CCCCCCCC(=O)OC`: the half-maximal activity concentration (AC50) in the assay with DIO1 (gene 1733) is 21 µM (active).

As for `COCc1c(C(C)C)nc(C(C)C)c(/C=C/[C@@H](O)C[C@@H](O)CC(=O)O)c1-c1ccc(F)cc1`, the result (in [7]; in the assay with THRA (gene 7067); with THRB (gene 7068) [8]; in assay [9]; with THRB (gene 7068) [10]; in assay [11]) was inactive.

On to `CCC(=O)Oc1ccc(/C(CC)=C(\CC)c2ccc(OC(=O)CC)cc2)cc1`, for which the compound was classed as inactive in assay [1] and in assay [2].

One may read the AC50 as the concentration giving half of the maximal activity seen.

Values taken from PubChem BioAssay (EPA / NIEHS).
